The results in this text go back to PubChem BioAssay AID488969 (Vanderbilt High Throughput Screening Facility, 2010).

Over roughly 110,000 compounds, “z-score” has its median near -0.1; the highest 2% begin near 2. Shown is part of a subset that was picked to be rich in the highest values. Calls of active or inactive are those of the source.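 The calls were made as follows: active = z-score in the third read window above 3 or below -3; inactive = the rest.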

The target of the test is Metabotropic glutamate receptor 8 (Rattus norvegicus) (UniProt P70579). The test can be described thus: mGluR8 Gi/Go-coupled signaling modulation – cell-based, rat, thallium flux, HTS, primary screen (AID 488969). The following applies: HEK293 rat mGluR8, GIRK (G protein-gated inwardly rectifying potassium channel) thallium flux, FluoZin2; at 10 µM; stronger effect = higher value; submaximal glutamate (EC20) added with thallium.
Metabotropic glutamate receptor 8 (Rattus norvegicus), sequence (P70579 whole entry, looked up): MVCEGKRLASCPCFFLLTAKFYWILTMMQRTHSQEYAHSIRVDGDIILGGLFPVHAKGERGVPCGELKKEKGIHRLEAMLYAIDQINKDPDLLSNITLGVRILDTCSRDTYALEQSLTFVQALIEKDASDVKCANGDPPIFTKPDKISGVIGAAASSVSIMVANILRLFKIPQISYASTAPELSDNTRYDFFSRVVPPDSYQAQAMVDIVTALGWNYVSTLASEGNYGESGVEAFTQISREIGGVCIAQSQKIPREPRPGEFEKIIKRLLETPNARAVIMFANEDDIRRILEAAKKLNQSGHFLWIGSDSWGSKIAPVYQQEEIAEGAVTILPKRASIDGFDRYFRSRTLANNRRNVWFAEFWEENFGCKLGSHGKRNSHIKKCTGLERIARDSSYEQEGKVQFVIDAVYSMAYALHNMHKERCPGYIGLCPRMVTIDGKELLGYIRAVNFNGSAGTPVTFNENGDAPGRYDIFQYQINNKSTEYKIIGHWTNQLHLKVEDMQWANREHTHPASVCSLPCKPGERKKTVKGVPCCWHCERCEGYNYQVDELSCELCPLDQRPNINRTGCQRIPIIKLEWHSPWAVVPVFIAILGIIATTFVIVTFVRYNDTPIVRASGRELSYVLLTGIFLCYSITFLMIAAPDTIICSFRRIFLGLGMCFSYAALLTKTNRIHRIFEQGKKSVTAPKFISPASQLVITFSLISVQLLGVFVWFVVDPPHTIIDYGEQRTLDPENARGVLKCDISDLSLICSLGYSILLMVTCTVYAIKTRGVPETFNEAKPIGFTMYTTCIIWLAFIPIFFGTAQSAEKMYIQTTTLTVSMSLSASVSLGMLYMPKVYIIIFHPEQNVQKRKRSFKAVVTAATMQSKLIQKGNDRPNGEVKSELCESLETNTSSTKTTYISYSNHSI
The compound `Cc1cc(C)nc(SCc2nnc(SCC(=O)Nc3nccs3)n2C)n1` registered a z-score of 0.465.

In turn, `CCN1CCN(C(=O)C2CCN(C(=O)c3cc4sccc4n3CC)CC2)CC1` showed a z-score of 2.56. `COc1cccc(C(=O)N2N=C(c3cccc(OC)c3)CC2(O)C(F)(F)F)c1` (configuration not stated): the z-score was 0.00352. With `COc1ccc(S(=O)(=O)n2nc(-c3ccc(Cl)cc3)cc2N)cc1OC`, the z-score was -0.0966. As for `COc1ccc2c(c1)-c1c(sn(-c3ccccc3)c1=S)C(C)(C)N2`, the z-score was -0.192. Regarding `O=C1CC(c2ccc(S(=O)(=O)Nc3cc(C(F)(F)F)cc(C(F)(F)F)c3)cc2)CN1` (configuration not stated), the z-score is 0.112. As to `CCOc1ccc(NC(=O)CCCN2C(=S)NC(C)(C)CC2C)cc1` (configuration not stated), the z-score is -0.466. Take `O=C(Nc1ccc2oc(=O)ccc2c1)c1cc2ccccc2o1`: the z-score is -1.25. In the case of `Cc1cccc(C(=O)NN2C(=O)C3C(c4ccccc4)C=CC(c4ccccc4)C3C2=O)c1` (configuration not stated), the z-score was 0.291. Take `Cc1ccc(C(=O)N/N=C/c2ccc([N+](=O)[O-])s2)cc1`: the z-score is -0.176. In turn, `CN1/C(=C/C2CC(=O)N(c3ccc([N+](=O)[O-])cc3)C2=O)C(C)(C)c2ccccc21` (configuration not stated) had a z-score of -0.329.

Consider `CN1CCN(Cc2cc(=O)oc3cc4c(cc23)CCC4)CC1`, for which the z-score turned out to be 0.745. Consider `CCc1ccc2nc(-c3cccc(C)c3)nc(SCC(=O)NCC3CCCO3)c2c1` (configuration not stated), for which the z-score was determined as -0.227.

The compound `CCOC(=O)C(NC(=O)CC)(N1CCc2ccccc2C1)C(F)(F)F` (configuration not stated) showed a z-score of -0.138. With `COC(=O)C1CCCN1S(=O)(=O)c1ccc2ccccc2c1` (configuration not stated), the z-score came out at 2.41. In turn, `N#CCCN(C(=O)CSc1nc(-c2ccccc2)cn1N)c1ccc(F)cc1` yielded a z-score of -0.2. For `O=C(C1CCN(S(=O)(=O)c2cccc3cccnc23)CC1)N1CCn2c1nc1ccccc12`, the z-score was -0.522.

`O=C(O)/C=C/C(=O)Nc1ccccc1C(=O)Nc1ccccc1` came in with a z-score of 0.317.

On to `CCOc1ccc(-c2nc(-c3ccccc3)no2)cc1OCC`, for which the z-score is 1.62. As for `Cc1cccc(C)c1NC1=NC(=S)N(c2ccccc2)C12CCOC(C)(C)C2` (configuration not stated), the z-score was 0.847. `O=C(c1cccc(Br)c1)c1cn(-c2ccccc2)nc1C(=O)c1ccccc1`: the z-score amounted to -0.106. `Cc1cc(C)n(-c2nc3ccccc3c(=O)n2OCC(N)=O)n1` returned a z-score of -0.254. In turn, `CC1(C)Cc2nc(N3CCOCC3)c(C#N)cc2CO1` registered a z-score of -0.0959.

Turning to `CN=C1c2cc3cc(OC)ccc3n2CCN1C`, the z-score is 0.371. `S=C(Nc1ccc(Cl)cc1Cl)Nc1ccccc1Oc1ccccc1`: the z-score is 4.54 (active).

The compound `COC(=O)c1ccccc1NC(=O)c1cn(-c2ccc(C)c(C)c2)c(=O)c2ccccc12` yielded a z-score of 0.0214. Regarding `Cc1sc2ncnc(SCC(=O)N3CCCC3)c2c1C`, the z-score turned out to be 0.342.

As to `O=c1[nH]c(CN2CCc3ccccc3C2)nc2ccccc12`, the z-score is 0.446. Regarding `CCOc1ccc(N2C(=O)CC(Sc3nc(C)cc(C)c3C#N)C2=O)cc1` (configuration not stated), the z-score was 0.15.

As to `Cc1ccc(NC(=S)N2CCN(Cc3ccc4c(c3)OCO4)CC2)c(C)c1`, the z-score was -0.407.

In the case of `COC(=O)c1ccc(CSc2nnc(NC(=O)C3CC(=O)N(c4ccc5c(c4)OCCO5)C3)s2)cc1` (configuration not stated), the z-score is 0.162. Take `CCOc1cc(-c2noc(-c3cccnc3)n2)ccc1OC`: the z-score was 3.79 (active). The figure for `O=S(=O)(Nc1ncccn1)c1ccc(Nc2ncnc3ccccc23)cc1` is 0.439. In turn, `CCC(=O)Nc1nc(-c2ccc3c(c2)OCCO3)cs1` came in with a z-score of -0.0358. For `COc1ccc(CCNC(=O)Cc2cc(OC)c(OC)cc2[N+](=O)[O-])cc1OC`, the z-score turned out to be -0.376. As to `Cc1nn(C)cc1C1Nc2ccccc2C(=O)N1O` (configuration not stated), the z-score is -0.121. The compound `COc1cc(S(=O)(=O)N(Cc2ccccn2)Cc2ccco2)ccc1-n1cnnn1` showed a z-score of -0.493.

The compound `COc1cccc(CNCCc2c[nH]c3ccccc23)c1OCc1ccccc1` registered a z-score of 1.32.

`O=C(CSc1nnc(-c2ccccc2)n1Cc1ccco1)Nc1ccc(S(=O)(=O)N2CCCC2)cc1` yielded a z-score of -1.61.

The compound `CC1=C(C)CC(C(=O)Nc2cccc(Cl)c2)C(C(=O)O)C1` (configuration not stated) had a z-score of -0.289. Take `Cc1cc(C)nc(NC(=O)c2ccc(C)c([N+](=O)[O-])c2)n1`: the z-score is -0.0674. Regarding `O=C(Cc1ccccc1)N/N=C/c1cccn1-c1ccc([N+](=O)[O-])cc1`, the z-score is 3.83 (active).

The compound `CC(C)n1c(O)c(N=NC(=O)Cn2ccc(C(F)(F)F)n2)c2ccccc21` gave a z-score of 1.13.

`Cc1nc(C(F)(F)F)nc(Nc2ccc(Br)cc2)c1C#N` returned a z-score of -0.188. On to `CCOC(=O)C1CCC2(CC1)C(C#N)=C(N)Oc1n[nH]c(C)c12` (configuration not stated), for which the z-score is 0.0849. `COCCn1c(=S)[nH]c2cc(C(=O)N3CCC(C(N)=O)(N4CCCCC4)CC3)ccc2c1=O`: the z-score was -0.286. The result for `O=C1c2ccccc2NC(c2ccc(-c3cccc(Cl)c3)o2)N1O` (configuration not stated) reads 2.57; that for `Cc1cc(C)n(-c2nncn2NC(=O)c2ccc(Cl)cc2O)n1`, 2.24; that for `COc1ccc(CCNC(=O)c2nonc2N)cc1`, -0.242. For the compound `COC(=O)c1c(NS(=O)(=O)c2cccs2)sc2c1CCCC2`, the z-score is 6.32 (active).

For `CC1Nc2nc(N(C)C)[nH]c(=O)c2NC1C` (configuration not stated), the z-score was 0.838. The compound `COC(=O)c1ccc(NC(=S)NC2CCCCC2)cc1` gave a z-score of 0.1. The figure for `COCCNC(=O)Cn1ncc2ccsc2c1=O` is 2.25; for `CCCCOc1ccc(C(=O)NNC(=S)NC(=O)CC)cc1` it is 4.28 (active). In turn, `COc1ccc(OC)c(C(=O)COC(=O)C2CC3CCCC(C2)C3=O)c1` (configuration not stated) came in with a z-score of 1.3. In the case of `CCc1ccc(/C=c2\s/c(=C\C(=O)C(C)(C)C)[nH]c2=O)cc1`, the z-score is 7.24 (active). On to `O=C(Nc1ccc2nc(-c3ccc(Br)o3)[nH]c2c1)c1cccs1`, for which the z-score was -0.969. Take `O=C1CCC(/C=C/c2ccccc2)=NN1Cc1ccccc1Cl`: the z-score was found to be -0.293.

`CCc1ccc(Nc2nnc(SCC(=O)Nc3cccc(S(=O)(=O)NC4=NCCCCC4)c3)s2)cc1` gave a z-score of -0.205.

`Clc1ncnc2scc(C3COc4ccccc4O3)c12` (configuration not stated) returned a z-score of -0.228.

`Cc1occc1C(=O)OCC(=O)Nc1ccc(F)cc1` gave a z-score of 0.794. The result for `CCOc1ccc(OC(=O)NC(c2ccccc2)C(Cl)(Cl)Cl)cc1` (configuration not stated) reads -0.048; that for `CSCCC(NC(=O)c1ccccc1)C(=O)NC1CC1` (configuration not stated), 0.177; that for `CCN(CC)CCN1C(=O)c2oc3ccccc3c(=O)c2C1c1ccc(C)cc1` (configuration not stated), 8.12 (active). Regarding `C/C(=N\NC(=O)c1ccccc1)c1ccc(-n2ccnc2)cc1`, the z-score is 2.25. The result for `O=C1c2cccc3cccc(c23)C(=O)N1OS(=O)(=O)c1ccc(Cl)cc1` reads 0.123; that for `CCOC(=O)CC1C(=O)NCCN1C(=O)c1cc2c(=O)n3ccccc3nc2s1` (configuration not stated), -0.533; that for `COc1ccccc1C(=O)Nc1ccc(S(=O)(=O)N2CCc3ccccc32)cc1`, 0.187. For the compound `Cc1cc(C)nc(NS(=O)(=O)c2ccc(N/C=C3\CCCC3=O)cc2)n1`, the z-score came out at -0.331. The result for `CC(C)C(=O)NC(C)C(c1cccs1)N1CCN(C)CC1` (configuration not stated) reads 0.199. Consider `CC(C)(C)c1csc(NC(=O)c2ccc3nccnc3c2)n1`, for which the z-score is 5.29 (active). Compound `CC(C)(C)NS(=O)(=O)c1ccc(NS(C)(=O)=O)cc1` came in with a z-score of -0.0947.

With `CC(C)(C)OC(=O)COc1cc(OCC(=O)OC(C)(C)C)c2c(=O)cc(-c3ccccc3)oc2c1`, the z-score was -0.331. The compound `CC1(C)CC(=O)c2cc(C(=O)NCc3ccco3)c(=O)n(-c3ccc(Cl)cc3)c2C1` came in with a z-score of -0.635.

In the case of `CCOC(=O)Cc1c(C)nc2cc(-c3ccc(C)cc3)[nH]n2c1=O`, the z-score worked out at 0.0804.

Compound `Cc1cc(NC(=O)c2ccc(F)cc2F)n(-c2nc3ccccc3[nH]2)n1` registered a z-score of 0.0238. The compound `Cc1cccc(N/N=C(\C(N)=O)C2=NC(C)(C)Cc3ccccc32)c1` yielded a z-score of -0.302. `O=C(CSC1=Nc2ccccc2C2=NC(CC(=O)NCc3ccco3)C(=O)N12)NCC1CCCO1` (configuration not stated): the z-score was -0.919. Turning to `COC(=O)C(Cc1ccc(O)cc1)NC(=O)CCC(=O)Nc1ccc(S(N)(=O)=O)cc1` (configuration not stated), the z-score was determined as -0.14.

In the case of `O=C(Nc1ccc(Cl)cc1)N1CCCN(Cc2ccc(F)cc2)C1`, the z-score turned out to be 2.53. On to `Fc1cc(Br)ccc1NC(=S)Nc1ccccc1`, for which the z-score was 0.843. Consider `Cn1c(SCCOc2cccc(Cl)c2)nnc1-c1ccncc1`, for which the z-score is -0.17. As for `COCCN1C(=O)c2ccccc2C(C(=O)NCC2CCCO2)C1c1c[nH]c2ccccc12` (configuration not stated), the z-score is -0.121. For the compound `CCN1CCN(c2ccc(NC(=O)CCc3c(C)nc4c(-c5ccccc5)c(C)nn4c3C)cc2)CC1`, the z-score was 3.06 (active). The compound `Cc1cc(NC(=O)CSc2nc(C3CC3)nc3sc4c(c23)CCC(C)C4)no1` (configuration not stated) displayed a z-score of 0.482. `CCN(CC(=O)Nc1cccc(OC)c1)c1ncnc2sc(C)c(C)c12` gave a z-score of -0.125. The result for `Cc1ccc2c(c1)/C(=N/OS(=O)(=O)c1ccccc1)CCS2` reads -0.0781; that for `O=C(NCCCN1CCOCC1)c1ccc2c(=O)n(CCc3ccccc3)c(=O)[nH]c2c1`, 1.15. With `CC(C)Sc1nc(C(F)(F)F)cc(=O)n1-c1ccccc1`, the z-score was determined as 0.426.

Consider `COc1ccc(NC(=O)COC(=O)CC2CC3CCC2C3)c([N+](=O)[O-])c1` (configuration not stated), for which the z-score is -0.182. The result for `O=C(NC1CCCCC1)N(C1=NCCCCC1)c1ccc(Br)cc1` reads -0.204; that for `CC(C)[C@H](NC(=O)OC(C)(C)C)c1nnc(SCC(=O)Nc2ccc(Br)cc2)o1`, -0.355.

`O=C(NCC1CCCO1)C(c1cccs1)N(Cc1cccs1)C(=O)Cn1nnc(-c2cccs2)n1` (configuration not stated): the z-score is -0.109. As to `CN(C(=O)Nc1ccc(Cl)cc1Cl)[C@H]1c2cc(Br)ccc2OC[C@H]1CO`, the z-score was -0.211. The result for `COc1ccc(CCn2c(C)cc(C(=O)CSc3nnnn3-c3ccccc3)c2C)cc1` reads 0.292; that for `CC(C)C(=O)Nc1ccc(C(=O)N2CCCCCC2)cc1`, 2.15.

Turning to `O=C(OCC1COc2ccccc2O1)c1c(F)cccc1F` (configuration not stated), the z-score is 0.396. `C=CCOc1cccc(/C=N/NC(=O)CN(c2cc(Cl)ccc2OC)S(=O)(=O)c2ccc(C)c([N+](=O)[O-])c2)c1` gave a z-score of -0.0532. The figure for `CCCCSc1nc(O)c(Cc2ccccc2)c(=O)[nH]1` is 0.379; for `CC1CCCN(C(=O)CN2CCN(C(=O)c3ccco3)CC2)C1` (configuration not stated) it is 0.124. With `Cc1cc(C)nc(N=Nc2c(O)n(Cc3ccc(Cl)cc3)c3ccccc23)n1`, the z-score worked out at 0.0163. `Cc1csc2nc(CNS(=O)(=O)N(C)C)cn12`: the z-score was -0.402.

With `CCOC(=O)Cc1csc(NC(=S)NC(=O)c2ccccc2Br)n1`, the z-score is 7.57 (active). In turn, `O=C(c1cnn2c(C(F)(F)F)cc(-c3ccco3)nc12)N1CCCCCC1` registered a z-score of 2.24.

With `C/C(=N\NC(=O)c1ccccc1)c1nc2ccccc2n1C`, the z-score was 3.71 (active). In turn, `CCOCCN1CCN(c2c(CC)c(C)nc3cc(-c4cc(OC)cc(OC)c4)nn23)CC1` came in with a z-score of -0.938. As to `O=C(Cn1c(=O)[nH]c2ccsc2c1=O)NC1CCCCCC1`, the z-score is 8.37 (active).
